In PubChem BioAssay:
This is one part of the list. Calls of active or inactive are those of the source.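 How the source made its calls, unless noted: active means GFP response above 150% of the DMSO level; inconclusive means fewer than 70 events counted for a yeast strain; inactive means the rest.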

What was measured:
[1] = hit retest on RPL19A-GFP reporter strain – cell-based, S. cerevisiae, flow cytometry, cherry picks, mother/daughter gates, confirmation (AID 2270;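 active means GFP response below 50% of the DMSO control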); conditions: 3 h, at 10 µM, stronger effect = lower value, 100 = same GFP as DMSO wells
[2] = yeast TOR pathway reporter LAP4-GFP change – cell-based, cherry picks, flow cytometry, mother/daughter gates, confirmation (AID 2271;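 active means GFP response above 150% of the DMSO control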;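 further: ratio of sample to DMSO plate mean so 100% equals DMSO level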); conditions: S. cerevisiae LAP4-GFP strain, 3 h, at 10 µM, stronger effect = higher value, 100 means same as DMSO control
[3] = TOR pathway reporter MEP2-GFP, retest of hits – S. cerevisiae, flow cytometry GFP, cherry picks, confirmation (AID 2272;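 active means GFP response above 150% of the DMSO control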;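 further: ratio of well signal to plate DMSO mean so 100% equals DMSO level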); conditions: S. cerevisiae MEP2-GFP strain, 3 h, at 10 µM, stronger effect = higher value
[4] = yeast AGP1-GFP fluorescence change, single-dose – cell-based, flow cytometry, S. cerevisiae, cherry picks, confirmation (AID 2273);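 further: median GFP channel fluorescence over the whole cell population gate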; conditions: S. cerevisiae AGP1-GFP strain, 3 h, at 10 µM
[5] = TOR pathway CIT2 reporter hit retest – S. cerevisiae, GFP fusion, cherry picks, mother/daughter gates, confirmation (AID 2274); conditions: S. cerevisiae CIT2-GFP strain, flow cytometry, 3 h, at 10 µM, stronger effect = higher value
[6] = green-channel fluorescence artefact in S. cerevisiae – s288c strain, artefact control for yeast TOR pathway GFP screen, dose response (AID 2757;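 active means fluorescence span over the dose series, or activity score, above about 33, limit read from the data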;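 further: thousands of bead-calibrated equivalent soluble fluorophore molecules from median cell fluorescence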); conditions: 520 nm autofluorescence, flow cytometry, 3 h, at 33 µM, stronger effect = higher value, zero means same as solvent-only cells
[7] = measured here: daughter cell gate
[8] = measured here: mother cell gate
[9] = measured here: mother cell gate response

SMILES | GFP response vs DMSO [1] | GFP response vs DMSO [1, 7] [%] | GFP response vs DMSO [1, 8] [%] | GFP response relative to DMSO [2] | GFP response relative to DMSO [2, 9] [%] | GFP response vs DMSO [3] | GFP response, % of DMSO [4] | GFP response, % of DMSO [5] | GFP response, % of DMSO [5, 7] [%] | GFP response, % of DMSO [5, 8] [%] | fluorescence change (kMESF span) [6] | GFP response relative to DMSO ([2]; measured here: daughter cell gate response) [%]
O=C1C=C(c2ccc(Cl)cc2)C(=O)N1Nc1ccccc1 | 61.9% (inactive) | 89.1 | 51.9 | 96.2% (inactive) | 81.9 | 113% (inactive) | 102% (inactive) | 66.5% (inactive) | 99.7 | 53.7 | 0.3 (inactive) | –
C/C(=N\NC(=O)c1ccc(Cl)c(Cl)c1)c1ccccn1 | 104% (inactive) | 96.4 | 88.5 | 269% (active) | – | 118% (inactive) | 127% (inactive) | 114% (inactive) | 97.6 | 99.3 | – | –
O=C(O)CCC(=O)OCC1CCCCC1 | 96.7% (inactive) | 97.6 | 95.6 | 104% (inactive) | – | 103% (inactive) | 99.3% (inactive) | 98.6% (inactive) | 95.8 | 94.9 | – | –
O=C(Nc1cc(F)c(Br)cc1F)c1ccc(Cl)cc1 | 99.3% (inactive) | 93.3 | 87.2 | 97.7% (inactive) | – | 106% (inactive) | 98.8% (inactive) | 103% (inactive) | 94 | 94.9 | – | –
CCCc1ccc(OCC(=O)NNC(=S)NC(=O)c2ccco2)cc1 | 111% (inactive) | – | 97.1 | 259% (active) | 226 | 139% (inactive) | 123% (inactive) | 112% (inactive) | 85.2 | 99.3 | 9.67 (inactive) | –
Cc1nn2c(N3CCCC3)cc(C(C)C)nc2c1-c1ccccc1 | 100% (inactive) | 92.4 | – | 102% (inactive) | 103 | 101% (inactive) | 97.8% (inactive) | 97.3% (inactive) | 97.4 | 95.6 | – | 97.5
COc1ccccc1-c1noc(-c2cccnc2)n1 | 95.3% (inactive) | 93 | 95.4 | 97.7% (inactive) | – | 108% (inactive) | 96.6% (inactive) | 95.8% (inactive) | 88.7 | 82.6 | – | –
